Screening results (PubChem BioAssay)
Caspase-7 inhib: blocks human caspase-7 allosterically or competitively | recombinant caspase-7, Ac-DEVD-AFC fluorescence rate | P55210 | Potency, µM (series often up to 57.5 µM), inactives show at the highest dose activity change, negative = inhibition, actives largely listed as inhibitors | AID 889 | 0.02% of 75,000 active; active = well fitted inhibition curve with a large enough effect in the main read-out, with a control signal flat, not every such curve was filed as active; inconclusive = small, poorly fitted or top-dose-only effect, or a change in a side signal; note: % of control where 0% means no effect
Tau fil binding: binders of human tau filaments; 2% of 71,000 active; recombinant tau filaments, thioflavin S fluorescence, 15 h; filaments grown with octadecylsulfate alongside compound; P10636; AID 596; Potency, µM (top dose mostly 57.1 µM), without a hit: top-dose activity change, negative = inhibition;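 note: % is set by controls: 0 for no effect and ±100 for the full control effect; actives lower thioflavin S fluorescence by blocking filaments or displacing dye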
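Recombinant tau protein (human, 1 uM final) plus 30 uM ODS in HEPES pH 7.4 with NaCl, DTT and thioflavine S. Compound present from the start; fluorescence at 510 nm after 15 h, 37 C.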
15-hLO inh: blocks human 15-lipoxygenase activity; P16050; purified 15hLO-1, xylenol orange hydroperoxide absorbance; Potency, µM (top dose mostly 57.1 µM), for the others: top-dose activity change, negative = inhibition, actives largely listed as inhibitors; 1.4% of 74,000 active; AID 887; note: % is set by controls: 0 for no effect and ±100 for the full control effect; nearly all actives have a fitted effect of over 55% in size
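Purified human 15hLO-1 (40 nM) in 25 mM Hepes pH 7.5, 0.01% Triton X-100, preincubated 15 min RT with compound, then 50 uM arachidonic acid for 6 min. Hydroperoxide read by ferrous/xylenol orange, 30 min; 573/405 nm absorbance ratio gave progress.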
Casp1 inh: allosteric or competitive inhibitors of human caspase-1; P29466; Caspase-1 enzyme, Ac-WEHD-AFC fluorogenic rate; Potency, µM (series often up to 57.5 µM), for the others: top-dose activity change, negative = inhibition, most hits filed as inhibitors; 0.03% of 75,000 active;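 note: plate controls were vehicle for no effect and no substrate for full effect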
DNA Pol III inh: blocks replication by bacterial DNA polymerase III holoenzyme. reconstituted DNA polymerase III holoenzyme replication, biochemical. Potency, µM (highest dose often 57.1 µM), for the others: top-dose activity change, negative = inhibition. 0.25% of 71,000 active; note: % is set by controls: 0 for no effect and ±100 for the full control effect
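Reconstituted *E. coli* holoenzyme (0.35 nM Pol III, 1 nM beta, 154 nM SSB, 2 nM primase) was preincubated with compound for 15 min at RT. Synthesis on 1.4 nM ssM13Gori ran 35 min, then was stopped with PicoGreen/EDTA and read as dsDNA fluorescence.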
Numbers without * were called inactive; ? = inconclusive; . = not tested or not shown; [ ] = remark or other dose. Shown are actives, neighbours in structure and some others; about 3.2% of the full set was active somewhere. Unless noted, calls come from the whole dose curve; as a rule, active = well fitted curve in the direction sought with a large enough effect; inconclusive = small, poorly fitted or top-dose-only effect, or another doubt; inactive = no such curve, though single readings can be large; an effect the other way counts as inactive or inconclusive. Potency is the fitted concentration of half-maximal effect.

SMILES	Caspase-7 inhib	Tau fil binding	15-hLO inh	Casp1 inh	DNA Pol III inh
O=c1c(-c2ccccc2)nc2cnc(N3CCNCC3)nc2n1-c1ccccc1	?	3.7%	0.316µM*	.	-3.3%
CCCn1c(CCC(=O)O)ccc1-c1ccc(F)cc1	-13.2%	?	7.94µM*	-14.2%	-7.7%
NC(=O)c1c(NC(=O)CSc2nnc(-c3ccco3)n2-c2ccccc2)sc2c1CCC2	-22.7%	21.6%	25.1µM*	-5.0%	-6.8%
COc1ccc(CN2C(=O)c3cccnc3C2Nc2cc(Cl)ccc2OC)cc1 (stereo unspecified)	-4.9%	-4.7%	15.8µM*	1.2%	-1.8%
C[C@@H]1CC[C@@H]2C(=O)N3[C@@H](CC[C@@H](C)[C@@H]3c3ccc(-c4ccco4)cc3)C(=O)N2[C@H]1c1ccc(-c2ccco2)cc1	-3.7%[11.5 µM]	.	-12.7%[11.4 µM]	-0.8%[11.5 µM]	.
O=C(O)c1cc(Cl)cc(Cc2cc(Cl)cc(C(=O)O)c2O)c1O	-3.0%[11.5 µM]	1.7%[11.4 µM]	1.7%[11.4 µM]	2.6%[11.5 µM]	12.3%[11.4 µM]
CC#C[C@@]1(O)CC[C@@H]2[C@@H]3CCC4=CC(=O)CCC4=C3[C@@H](c3ccc(N(C)C)cc3)C[C@]21C	.	31.6µM*	.	.	-1.9%
C=CC(C)(O)CC/C=C(\C)CCC=C(C)C (stereo unspecified)	-0.7%	.	12.6µM*	3.5%	.
C/C=C\C1=C(CO)C(=O)[C@@H]2OC2C1=O (stereo partly specified)	-1.1%[11.5 µM]	.	?	-1.2%[11.5 µM]	.
CCc1c(C)sc(NC(=O)c2cc(C)no2)c1C#N	-0.2%	-6.1%	-4.8%	-1.2%	-3.1%
NC[C@@H]1O[C@@H](O[C@H]2[C@H](O)[C@H](O[C@@H]3O[C@H](CO)[C@@H](O)[C@H](N)[C@@H]3O)[C@@H](N)C[C@H]2N)[C@H](N)C[C@@H]1O	-0.1%[25.7 µM]	2.5%[25.6 µM]	37.1%[25.6 µM]	-2.0%[25.7 µM]	9.4%[25.6 µM]
CCN=c1scc(-c2ccc3c(c2)NC(=O)CO3)n1N=C1CCCC1	-7.1%	12.6µM*	-19.1%	0.1%	2.1%
Cn1cccc1Cc1nnc(SCC(=O)Nc2nc3ccccc3s2)n1CCc1ccccc1	-6.2%	122.9%	-8.0%	-6.7%	7.3%
CCc1cccc2c1NC(=O)[C@]21[C@@H]2C(=O)N(Cc3ccccc3)C(=O)[C@@H]2[C@@H]2CCCN21	-11.4%	25.1µM*	-27.4%	-5.6%	-1.6%
Cc1nc2nc(-c3ccco3)nn2c(C)c1Cl	-1.0%	-17.8%	1.9%	-0.6%	-5.6%
N#CC1=C(N)SC(N)=C(C#N)C1c1ccc(C(F)(F)F)cc1	-4.6%	-24.9%	?	-13.6%	-5.3%
COc1cc(NC(=O)c2ccccc2)cc(OC)c1	-0.1%	10µM*	-4.3%	-1.2%	-8.2%
Cc1ccc(C2C(C#N)=C(N)SC(N)=C2C#N)o1	-17.7%	-1.6%	6.31µM*	-16.2%	-7.2%
C=C(CC(=O)OC)C[C@]1(CC(=O)OC)CC2(CC=C(C)C)C(=O)C(C(=O)c3ccccc3)=C(OC(=O)c3ccc(Br)cc3)C(CC=C(C)C)(C1)C2=O (stereo partly specified)	4.7%[11.5 µM]	.	14.6%[11.4 µM]	-0.3%[11.5 µM]	.
CC(C)(C)CC(C)(C)c1cc(O)c(O)c(CN2CCCCC2)c1	-0.6%[11.5 µM]	?	0.398µM*	1.0%[11.5 µM]	-11.2%[11.4 µM]
O=C(NCCO)c1ccc(-n2c(=O)c(=O)[nH]c3ccccc32)cc1	-0.7%	.	4.1%	-2.0%	.
CN1CCc2cc(NC(=O)Nc3cccnc3)ccc21	1.5%	-14.2%	6.2%	-0.2%	-2.1%
CC1=CC(=C2C(=O)c3ccccc3C2=O)C=C(C)N1Cc1ccco1	-5.4%	31.6µM*	-18.4%	-4.7%	-5.2%
COc1ccc(CCn2c(-c3ccco3)nc3ccccc3c2=O)cc1OC	-0.3%	3.5%[11.4 µM]	3.98µM*	0.5%	-7.8%[11.4 µM]
Oc1ccc(N2CCN(C(c3cccs3)c3nnnn3CCc3ccccc3)CC2)cc1 (stereo unspecified)	-4.6%	-6.1%	3.16µM*	-2.0%	-2.3%
Cn1cccc1C(=O)N1CCC2(CC1)CCN(c1ccccc1)CC2	-0.8%	-26.4%	3.5%	-0.6%	-4.2%
C[C@@H]1CCCN(CP(=O)(c2ccccc2)c2ccccc2)C1	0.3%[11.5 µM]	1.5%[11.4 µM]	5.4%[11.4 µM]	-1.3%[11.5 µM]	-10.3%[11.4 µM]
C=CCn1c2ccccc2c2nnc(SCN3C(=O)c4ccccc4C3=O)nc21	-2.3%	?	-23.2%[11.4 µM]	-6.1%	-2.7%[11.4 µM]
COC(=O)[C@H](Cc1ccccc1)NC(=O)[C@@H](C)CO	1.0%[11.5 µM]	.	0.0%[11.4 µM]	0.7%[11.5 µM]	.
